From PubChem
Most compounds without a hit are left out; they make up all but 2.4% or so of the library.
Yeast superoxide – caloric restriction mimetics inhibiting age-related superoxide in yeast; S. cerevisiae aged cells, superoxide DHE fluorescence; active compounds read low; superoxide response (% of plate mean), % at 10 µM; AID 2690; 330,000 tested, 0.18% active;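 active means superoxide response under a set limit, about three screen SD below normal, cut at about 65% in these data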;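 further: yeast aged for seven days with compound at 30 °C before DHE staining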
M18AAP inhibitor – blocks P. falciparum M18 aspartyl aminopeptidase | 290,000 tested, 1.2% active | recombinant PfM18AAP, H-Glu-NHMec fluorogenic cleavage | inhibition, % at 7.35 µM;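 active means inhibition above the campaign mean inhibition over all tested compounds plus 3 SD, cut at about 28% in these data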
PfGluPho inh – PfG6PD (Plasmodium falciparum) enzyme inhibition; PfGluPho enzyme, NADPH resazurin-diaphorase fluorescence; inhibition, % at 20 µM; 350,000 tested, 0.78% active; AID 504690;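 active means inhibition reaching at least a set limit at 20 µM in the primary screen, cut at about 59% in these data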
A3G deaminase – APOBEC3G (human) deaminase inhibition. Q9HC16. recombinant A3G, ssDNA deamination FAM/TAMRA fluorescence. inhibition, % at 20 µM. 330,000 tested, 0.28% active. AID 493012;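 active means inhibition of at least 40% at 20 µM, with no more than 30% in the related APOBEC3A deaminase screen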
Target sequence (Q9HC16 whole entry, looked up): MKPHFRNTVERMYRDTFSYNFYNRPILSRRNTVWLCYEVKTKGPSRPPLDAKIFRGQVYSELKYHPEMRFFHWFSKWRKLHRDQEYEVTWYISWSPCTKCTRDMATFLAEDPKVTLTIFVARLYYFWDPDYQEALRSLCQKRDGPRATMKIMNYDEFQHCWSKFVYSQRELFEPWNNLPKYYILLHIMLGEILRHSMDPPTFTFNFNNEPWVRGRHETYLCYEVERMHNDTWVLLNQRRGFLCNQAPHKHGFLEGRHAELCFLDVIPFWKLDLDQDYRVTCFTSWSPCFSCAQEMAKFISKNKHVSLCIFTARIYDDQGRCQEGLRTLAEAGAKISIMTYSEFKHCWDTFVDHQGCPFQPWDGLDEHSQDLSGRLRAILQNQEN
APOBEC3A inh – human APOBEC3A DNA deaminase inhibition; recombinant A3A, FAM/TAMRA ssDNA deamination fluorescence; 330,000 tested, 0.41% active; inhibition, % at 20 µM;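 active means at least 40% inhibition at 20 µM here, with at most 30% in a related deaminase screen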
Target sequence (P31941 whole entry, looked up): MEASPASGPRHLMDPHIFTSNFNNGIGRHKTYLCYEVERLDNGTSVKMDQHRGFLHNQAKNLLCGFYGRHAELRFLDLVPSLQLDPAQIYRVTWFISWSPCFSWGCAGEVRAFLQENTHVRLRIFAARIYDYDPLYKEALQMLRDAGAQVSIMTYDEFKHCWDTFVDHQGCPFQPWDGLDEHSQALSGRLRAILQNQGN
PfGluPho conf – confirmation of Plasmodium falciparum G6PD inhibitors | shares compounds with PfGluPho inh | recombinant PfGluPho, NADPH-diaphorase-resazurin fluorescence | inhibition, % at 20 µM | 2,400 tested, 34% active | AID 504753;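 active means inhibition of at least 50% at 20 µM in any single replicate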
Diaph ctr 10uM – inhibits diaphorase or oxidizes, flagging false PfG6PD hits. 820 tested, 39% active. inhibition, % at 20 µM. shares compounds with PfGluPho inh. diaphorase-coupled resazurin reduction, fluorescence, NADPH 10 uM. AID 504862;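 active means average inhibition reaching 50% or more with the compound at 20 µM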;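 further: resorufin red fluorescence formed as diaphorase reduces resazurin using NADPH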
Diaphorase 30uM – counter-screen for P. falciparum G6PD inhibitors: diaphorase inhibitors, oxidizers | shares compounds with PfGluPho inh | 820 tested, 29% active | inhibition, % at 20 µM | Diaphorase/resazurin coupled assay, resorufin fluorescence, 30 uM NADPH | AID 504863;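 active means inhibition averaging 50% or more, tested at 20 µM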
Each line names hits and unclear results; the compound was inactive in the other large screens (follow-up assays come after a bar, where shown).

C[n+]1c2cc(N)ccc2cc2ccc(N)cc21	PfGluPho inh 78 (no result: Yeast superoxide, M18AAP inhibitor, A3G deaminase, APOBEC3A inh) | PfGluPho conf inactive
CCC(C(=O)Nc1ccc(S(=O)(=O)N2CCN(C)CC2)cc1)c1ccccc1 (stereo unspecified)	none
CC1(C)Cc2c(sc3nc4n(-c5ccccc5)c(=O)c(CCC(=O)O)nn4c(=O)c23)CO1	PfGluPho inh 104 | PfGluPho conf 91 | Diaph ctr 10uM inactive | Diaphorase 30uM inactive
Nc1ccc2ccc(O)cc2c1	none (no result: Yeast superoxide, M18AAP inhibitor, A3G deaminase, APOBEC3A inh)
O=C(Nc1nnc(CSCc2ccccc2F)s1)c1cccc([N+](=O)[O-])c1	PfGluPho inh 61 | PfGluPho conf inactive
CCOc1ccc(Cl)cc1/C=N/NC(N)=O	PfGluPho inh 79 | PfGluPho conf 53 | Diaph ctr 10uM inactive | Diaphorase 30uM inactive
COc1ccc(Cn2c(/C=C/c3ccccc3)nc3ccccc32)cc1	PfGluPho inh 74 | PfGluPho conf inactive
O=[N+]([O-])c1ccc(-[n+]2ccc3ccccc3c2)c([N+](=O)[O-])c1	PfGluPho inh 94 (no result: M18AAP inhibitor) | PfGluPho conf 67 | Diaph ctr 10uM inactive | Diaphorase 30uM inactive
O=Nc1c(O)[nH]c2ccc(F)cc12	none
COc1ccc(CC2=CC(=O)c3ccccc3C2=O)cc1	PfGluPho inh 85 | PfGluPho conf inactive
CCOc1ccc2ccccc2c1/C=N/NC(=O)CC1(C)OCCCO1	PfGluPho inh 77 | PfGluPho conf 57 | Diaph ctr 10uM 60 | Diaphorase 30uM 55
CC(C)C(=O)N1CCN(c2ccc(NC(=O)c3ccc4c(c3)OCCO4)cc2Cl)CC1	PfGluPho inh 68.4 | PfGluPho conf inactive
O=C1C=C(Nc2ccccc2O)c2ccccc2C1=O	none
CN(CC(=O)N1CCN(c2ccccc2)CC1)C1CCCc2ccccc21 (stereo unspecified)	none
Cc1ccc2nc3sc(C(=O)N4CCOCC4)c(N)c3cc2c1	PfGluPho inh 84 | PfGluPho conf 52 | Diaph ctr 10uM 61 | Diaphorase 30uM inactive
CCOc1ccc(NC(=O)Nc2cc(C(=O)O)ccc2N2CC3CC(C2)c2cccc(=O)n2C3)cc1 (stereo unspecified)	none
COc1ccc(NC(=O)C2CCCN(S(C)(=O)=O)C2)cc1Cl (stereo unspecified)	none
O=C(C[n+]1cccc(C(=O)Nc2ccccc2)c1)c1ccc([N+](=O)[O-])cc1	none
COCC(C)n1c(C)cc(C(=O)CSc2nc(C)c(C)c(C)n2)c1C (stereo unspecified)	PfGluPho inh 60 | PfGluPho conf inactive
Cc1ccc(S(=O)(=O)Oc2cccc(/C=N/n3cnnc3)c2)cc1	PfGluPho inh 77.4 | PfGluPho conf inactive
CC1=CC(C)(C)Nc2ccc(OC(=O)CN3C(=O)c4cccc5cccc(c45)C3=O)cc21	PfGluPho inh 91 (no result: A3G deaminase, APOBEC3A inh) | PfGluPho conf 85 | Diaph ctr 10uM inactive | Diaphorase 30uM inactive
Oc1c(Cl)cc(Cl)cc1C=Nc1cc(C(F)(F)F)ccc1N1CCc2ccccc2C1	PfGluPho inh 72 | PfGluPho conf inactive
COc1ccc(/C=C/c2nc3ccccc3n2C)cc1	PfGluPho inh 73 | PfGluPho conf 56 | Diaph ctr 10uM inactive | Diaphorase 30uM inactive
Oc1cc2c(cc1O)[C@H]1c3ccc(O)c(O)c3OC[C@@]1(O)C2	PfGluPho inh 113, A3G deaminase 59 (no result: M18AAP inhibitor) | PfGluPho conf 98 | Diaph ctr 10uM 56 | Diaphorase 30uM inactive
Cc1nc2cc(NC(=O)N3CCN(c4ccccn4)CC3)ccc2o1	none
CCOc1ccc(CCNC(=O)C(CCC(N)=O)NC(=O)OCc2ccccc2)cc1OCC (stereo unspecified)	none
Nc1c2c(nc3sc4c(c13)CCCCC4)CCCCC2	none
Cc1ccc(S(=O)(=O)NN2CCCCCC2)cc1	none (no result: Yeast superoxide, M18AAP inhibitor, A3G deaminase, APOBEC3A inh)
Cc1c(C(=O)OCC(=O)NCCc2ccc(S(N)(=O)=O)cc2)oc2ccccc12	none (no result: M18AAP inhibitor)
COCC(=O)OC1CCn2c1nc1c2C(=O)C(C)=C(NC(C)=O)C1=O (stereo unspecified)	PfGluPho inh 123 (no result: Yeast superoxide, M18AAP inhibitor, A3G deaminase, APOBEC3A inh) | PfGluPho conf 104 | Diaph ctr 10uM 99 | Diaphorase 30uM 89
COC(=O)c1ccc(CCc2cc(O)c(Br)cc2O)cc1	PfGluPho inh 119 (no result: Yeast superoxide, M18AAP inhibitor, A3G deaminase, APOBEC3A inh) | PfGluPho conf inactive
COc1ccc(CN2C=C3C(=O)C(C)(OC(=O)CCc4ccccc4)C(=O)C=C3C=C2c2ccc(C#N)cc2)cc1 (stereo unspecified)	none (no result: M18AAP inhibitor)
COc1ccc(C(=O)Nc2ccc(N3CCN(C(=O)c4ccccc4C)CC3)cc2)cc1	none
C[C@@H]1CN([C@H](C)CO)C(=O)c2c(c3ccccc3n2C)-c2ccccc2CO[C@H]1CN(C)C(=O)NC1CCCCC1	none (no result: Yeast superoxide, M18AAP inhibitor, A3G deaminase, APOBEC3A inh)
COc1ccccc1NC(=O)Nc1nc(CC(=O)NCc2ccc(F)cc2)cs1	none (no result: M18AAP inhibitor)
Cc1cccc(NC(=S)NC(=O)c2oc3ccccc3c2C)n1	none
Cc1ccc(/C=C/C(=O)OCC(=O)NCc2cccs2)o1	PfGluPho inh 61 (no result: M18AAP inhibitor) | PfGluPho conf inactive
Oc1ccc(Cl)cc1/C=C/c1ccc2cccc(O)c2n1	PfGluPho inh 74 (no result: Yeast superoxide) | PfGluPho conf inactive
O=S(=O)(c1cccs1)N1CN(Cc2cccs2)c2nc3ccccc3nc21	PfGluPho inh 69 | PfGluPho conf inactive
COc1ccccc1NC(=O)c1ccccc1NC(=O)c1cccs1	none
Cc1ccc(C)c(NC(=O)CN(C)C(=O)c2ccc3[nH]c4c(c3c2)CC(C)CC4)c1 (stereo unspecified)	PfGluPho inh 70 (no result: M18AAP inhibitor) | PfGluPho conf inactive
O=C(O)c1c(Cl)c(Cl)c(Cl)c(Cl)c1C(=O)OCC1CCCO1 (stereo unspecified)	none (no result: Yeast superoxide, M18AAP inhibitor, A3G deaminase, APOBEC3A inh)
CC1(OC(=O)CCc2ccccc2)C(=O)C=C2C=C(c3ccc(C#N)cc3)N(CCc3c[nH]c4ccccc34)C=C2C1=O (stereo unspecified)	PfGluPho inh 79 (no result: M18AAP inhibitor) | PfGluPho conf inactive
Cc1ncc([N+](=O)[O-])n1S(=O)(=O)c1cc(Cl)ccc1Cl	none
O=C(CN(Cc1ccco1)C(=O)c1ccccc1)Nc1ccc(Cl)c(Cl)c1	PfGluPho inh 62 | PfGluPho conf inactive
O=C(NCc1ccco1)c1cccnc1-c1nc2ccccc2s1	M18AAP inhibitor 31, PfGluPho inh 60 | PfGluPho conf inactive
CCOC(=O)c1c(C)oc2c1c(C=NCc1ccccn1)c(O)c1ccccc12	PfGluPho inh 68 (no result: Yeast superoxide, A3G deaminase, APOBEC3A inh) | PfGluPho conf inactive
c1ccc2[nH]c(NCCCN3CCOCC3)nc2c1	none
COc1cccc(/C=C/C(=O)OCC(=O)Nc2cccc(S(=O)(=O)NC3=NCCCCC3)c2)c1	none (no result: M18AAP inhibitor)
O=C(O)CCSc1ccccn1	none
